# Experiments:
# Conditions in all cases: concentration: 1 μM, replicates: in singlicate; n = 1
# MAP3K15 = system: MAP3K15
# MAP3K1 = system: MAP3K1
# MAP3K2 = system: MAP3K2
# MAP3K3 = system: MAP3K3
# MAP3K4 = system: MAP3K4
# MAP4K2 = system: MAP4K2
# MAP4K3 = system: MAP4K3
# MAP4K4 = system: MAP4K4
# MAP4K5 = system: MAP4K5
# MAPKAPK2 = system: MAPKAPK2
# MAPKAPK5 = system: MAPKAPK5
# MARK1 = system: MARK1
# MARK2 = system: MARK2
# MARK3 = system: MARK3
# MARK4 = system: MARK4
# MAST1 = system: MAST1
# MEK1 = system: T1, MEK1
# T1 construct: gene MAP2K1
# MEK2 = system: T2, MEK2
# T2 construct: gene MAP2K2
# MEK3 = system: T3, MEK3
# T3 construct: gene MAP2K3
# MEK4 = system: T4, MEK4
# T4 construct: gene MAP2K4
# 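Also: KINOMEscan kinase panel screen.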
Structure (SMILES),%Inh (MAP3K15),%Inh (MAP3K1),%Inh (MAP3K2),%Inh (MAP3K3),%Inh (MAP3K4),%Inh (MAP4K2),%Inh (MAP4K3),%Inh (MAP4K4),%Inh (MAP4K5),%Inh (MAPKAPK2),%Inh (MAPKAPK5),%Inh (MARK1),%Inh (MARK2),%Inh (MARK3),%Inh (MARK4),%Inh (MAST1),%Inh (MEK1),%Inh (MEK2),%Inh (MEK3),%Inh (MEK4)
CCS(=O)(=O)c1ccc(OC)c(Nc2nccc(-c3c(-c4cccc(NC(=O)c5c(F)cccc5F)c4)nn4ncccc34)n2)c1 [GSK326180],0%,10%,6%,0%,7%,0%,22%,3%,0%,34%,0%,6%,22%,0%,9%,0%,31%,18%,2%,25%
COc1cccc(NC(=O)NC2CCN(c3ccnc(Nc4cc(OC)c(OC)c(OC)c4)n3)C2)c1 (centres unmarked) [GSK1379763],0%,80%,3%,0%,39%,0%,12%,56%,81%,0%,0%,0%,0%,0%,0%,0%,0%,9%,8%,12%
Nc1n[nH]c2cnc(-c3ccccc3)cc12 [SB-642124],21%,14%,12%,0%,23%,31%,3%,17%,0%,20%,0%,0%,0%,0%,0%,14%,0%,0%,0%,37%
Cl.c1ccc(-c2ccc3c(Nc4ccc5[nH]ccc5c4)ccnc3c2)nc1 [GW440138],0%,1%,0%,0%,9%,46%,0%,12%,0%,9%,0%,0%,0%,0%,0%,0%,0%,0%,0%,0%
CN(C)S(=O)(=O)c1cc(-c2ccc3nccc(-c4cccc(S(N)(=O)=O)c4)c3c2)cnc1N [GSK1669921],23%,6%,0%,0%,0%,13%,5%,0%,0%,19%,8%,0%,0%,0%,0%,0%,7%,0%,0%,27%
Cn1cc(-c2ccc3c(c2)CCN3C(=O)Cc2cccc(F)c2)c2c(N)ncnc21 [GSK2603358],0%,15%,84%,50%,66%,18%,64%,0%,57%,31%,0%,69%,0%,0%,34%,5%,15%,0%,0%,26%
c1ccc(-c2n[nH]cc2Nc2ccnc3ccccc23)nc1 [GW694077],6%,0%,38%,0%,9%,65%,0%,20%,0%,0%,0%,0%,0%,0%,1%,3%,0%,0%,92.5%,92.8%
COCCOCCOc1cc2ncc3c4ccc(C#N)cc4[nH]c3c2cc1OC,65%,0%,0%,4%,17%,11%,39%,42%,19%,0%,0%,0%,13%,7%,0%,69%,48%,80%,12%,0%
CC(C)(C)c1ccc2nccc(Nc3cccc(O)c3)c2c1 [GW856795],0%,0%,0%,0%,0%,100%,0%,23%,29%,11%,0%,9%,2%,27%,21%,22%,46%,44%,49%,0%
COc1cc(Nc2nccc(-c3c(-c4cccc(NC(=O)c5c(F)cccc5F)c4)nn4ncccc34)n2)cc(OC)c1OC [GSK327238],0%,11%,95.4%,92.9%,88%,12%,83%,67%,98.8%,7%,0%,53%,18%,30%,56%,0%,98.5%,98.4%,12%,46%
c1ccc(Oc2ccc(Nc3ccnc4cc(-c5ccc(CNCCN6CCOCC6)o5)ccc34)cc2)nc1 [GW567145],0%,9%,1%,0%,0%,0%,0%,9%,56%,0%,0%,0%,0%,0%,0%,34%,90.8%,94.2%,0%,0%
CN(c1ccc(NC(=O)Nc2cc(C(F)(F)F)ccc2F)cc1)c1ccnc(Nc2ccc(S(N)(=O)=O)cc2)n1 [GW809893],0%,33%,7%,15%,72%,26%,96.8%,97.7%,99.2%,0%,0%,7%,22%,2%,1%,18%,0%,19%,51%,67%
COc1cc(Nc2nccc(-c3c(-c4cccc(NC(=O)c5c(F)cccc5F)c4)nn4ccccc34)n2)cc(OC)c1OC [GSK323521],0%,27%,56%,20%,65%,37%,71%,0%,70%,24%,3%,6%,0%,51%,17%,0%,4%,0%,0%,41%
CC(=O)Nc1nc2cnc(Nc3cc(NC(=O)c4cccc(C5(C#N)CC5)c4Cl)ccc3C)nc2s1,0%,0%,0%,0%,10%,16%,0%,17%,0%,0%,0%,1%,19%,0%,10%,23%,0%,0%,0%,5%
CN1CCN(Cc2cccc(-c3ccc4c(Nc5ccc(Oc6ccccc6)cc5)ccnc4c3)c2)CC1 [GW578342],0%,0%,0%,0%,15%,0%,0%,0%,0%,3%,0%,0%,5%,0%,0%,47%,54%,55%,0%,9%
Cc1cccc(Nc2nc(N[C@H]3CCNC3)ncc2C(N)=O)c1.Cl [GSK2197149],0%,0%,88%,60%,45%,88%,40%,73%,33%,0%,0%,0%,19%,0%,4%,0%,31%,31%,85%,66%
c1ccc(-c2cnc3nccnn23)cc1 [AH20685],0%,0%,0%,0%,21%,0%,0%,0%,0%,0%,0%,0%,0%,0%,0%,0%,0%,0%,0%,2%
CCCCc1nn2ncccc2c1-c1ccnc(Nc2ccc(N3CCN(C)CC3)cc2)n1 [GW684941],9%,16%,37%,49%,40%,0%,12%,0%,21%,0%,0%,0%,0%,32%,0%,31%,0%,0%,0%,32%
COc1ccc(Nc2nccc(N3CCC(NC(=O)Nc4cccc(OC)c4)C3)n2)cc1 (centres unmarked) [GSK1379742],0%,0%,0%,0%,23%,0%,5%,0%,0%,9%,0%,0%,0%,0%,0%,23%,0%,0%,0%,24%

# — publication PMC5540273 (PLoS ONE, 2017)
